Laboratory results: the supplement of paper PMC11732987, “Enantioselective OTUD7B fragment discovery through chemoproteomics screening and high-throughput optimisation” (Communications Chemistry, 2025)

Assays:
Assay in all cases: log2 ratio of Biotin-Ahx-Ub-VS probe labelling (fragment/DMSO); higher = less target engagement (more negative = stronger competition), active = hit call of the paper (q ≤ 0.05, log2 ratio ≤ -1)
Details in all cases: compound concentration: 200 uM; treatment time: 3 h
[1] = molecular target: USP34 (UniProt Q70CQ2)
Sequence of USP34 (Q70CQ2 whole entry, the tested form may be a part): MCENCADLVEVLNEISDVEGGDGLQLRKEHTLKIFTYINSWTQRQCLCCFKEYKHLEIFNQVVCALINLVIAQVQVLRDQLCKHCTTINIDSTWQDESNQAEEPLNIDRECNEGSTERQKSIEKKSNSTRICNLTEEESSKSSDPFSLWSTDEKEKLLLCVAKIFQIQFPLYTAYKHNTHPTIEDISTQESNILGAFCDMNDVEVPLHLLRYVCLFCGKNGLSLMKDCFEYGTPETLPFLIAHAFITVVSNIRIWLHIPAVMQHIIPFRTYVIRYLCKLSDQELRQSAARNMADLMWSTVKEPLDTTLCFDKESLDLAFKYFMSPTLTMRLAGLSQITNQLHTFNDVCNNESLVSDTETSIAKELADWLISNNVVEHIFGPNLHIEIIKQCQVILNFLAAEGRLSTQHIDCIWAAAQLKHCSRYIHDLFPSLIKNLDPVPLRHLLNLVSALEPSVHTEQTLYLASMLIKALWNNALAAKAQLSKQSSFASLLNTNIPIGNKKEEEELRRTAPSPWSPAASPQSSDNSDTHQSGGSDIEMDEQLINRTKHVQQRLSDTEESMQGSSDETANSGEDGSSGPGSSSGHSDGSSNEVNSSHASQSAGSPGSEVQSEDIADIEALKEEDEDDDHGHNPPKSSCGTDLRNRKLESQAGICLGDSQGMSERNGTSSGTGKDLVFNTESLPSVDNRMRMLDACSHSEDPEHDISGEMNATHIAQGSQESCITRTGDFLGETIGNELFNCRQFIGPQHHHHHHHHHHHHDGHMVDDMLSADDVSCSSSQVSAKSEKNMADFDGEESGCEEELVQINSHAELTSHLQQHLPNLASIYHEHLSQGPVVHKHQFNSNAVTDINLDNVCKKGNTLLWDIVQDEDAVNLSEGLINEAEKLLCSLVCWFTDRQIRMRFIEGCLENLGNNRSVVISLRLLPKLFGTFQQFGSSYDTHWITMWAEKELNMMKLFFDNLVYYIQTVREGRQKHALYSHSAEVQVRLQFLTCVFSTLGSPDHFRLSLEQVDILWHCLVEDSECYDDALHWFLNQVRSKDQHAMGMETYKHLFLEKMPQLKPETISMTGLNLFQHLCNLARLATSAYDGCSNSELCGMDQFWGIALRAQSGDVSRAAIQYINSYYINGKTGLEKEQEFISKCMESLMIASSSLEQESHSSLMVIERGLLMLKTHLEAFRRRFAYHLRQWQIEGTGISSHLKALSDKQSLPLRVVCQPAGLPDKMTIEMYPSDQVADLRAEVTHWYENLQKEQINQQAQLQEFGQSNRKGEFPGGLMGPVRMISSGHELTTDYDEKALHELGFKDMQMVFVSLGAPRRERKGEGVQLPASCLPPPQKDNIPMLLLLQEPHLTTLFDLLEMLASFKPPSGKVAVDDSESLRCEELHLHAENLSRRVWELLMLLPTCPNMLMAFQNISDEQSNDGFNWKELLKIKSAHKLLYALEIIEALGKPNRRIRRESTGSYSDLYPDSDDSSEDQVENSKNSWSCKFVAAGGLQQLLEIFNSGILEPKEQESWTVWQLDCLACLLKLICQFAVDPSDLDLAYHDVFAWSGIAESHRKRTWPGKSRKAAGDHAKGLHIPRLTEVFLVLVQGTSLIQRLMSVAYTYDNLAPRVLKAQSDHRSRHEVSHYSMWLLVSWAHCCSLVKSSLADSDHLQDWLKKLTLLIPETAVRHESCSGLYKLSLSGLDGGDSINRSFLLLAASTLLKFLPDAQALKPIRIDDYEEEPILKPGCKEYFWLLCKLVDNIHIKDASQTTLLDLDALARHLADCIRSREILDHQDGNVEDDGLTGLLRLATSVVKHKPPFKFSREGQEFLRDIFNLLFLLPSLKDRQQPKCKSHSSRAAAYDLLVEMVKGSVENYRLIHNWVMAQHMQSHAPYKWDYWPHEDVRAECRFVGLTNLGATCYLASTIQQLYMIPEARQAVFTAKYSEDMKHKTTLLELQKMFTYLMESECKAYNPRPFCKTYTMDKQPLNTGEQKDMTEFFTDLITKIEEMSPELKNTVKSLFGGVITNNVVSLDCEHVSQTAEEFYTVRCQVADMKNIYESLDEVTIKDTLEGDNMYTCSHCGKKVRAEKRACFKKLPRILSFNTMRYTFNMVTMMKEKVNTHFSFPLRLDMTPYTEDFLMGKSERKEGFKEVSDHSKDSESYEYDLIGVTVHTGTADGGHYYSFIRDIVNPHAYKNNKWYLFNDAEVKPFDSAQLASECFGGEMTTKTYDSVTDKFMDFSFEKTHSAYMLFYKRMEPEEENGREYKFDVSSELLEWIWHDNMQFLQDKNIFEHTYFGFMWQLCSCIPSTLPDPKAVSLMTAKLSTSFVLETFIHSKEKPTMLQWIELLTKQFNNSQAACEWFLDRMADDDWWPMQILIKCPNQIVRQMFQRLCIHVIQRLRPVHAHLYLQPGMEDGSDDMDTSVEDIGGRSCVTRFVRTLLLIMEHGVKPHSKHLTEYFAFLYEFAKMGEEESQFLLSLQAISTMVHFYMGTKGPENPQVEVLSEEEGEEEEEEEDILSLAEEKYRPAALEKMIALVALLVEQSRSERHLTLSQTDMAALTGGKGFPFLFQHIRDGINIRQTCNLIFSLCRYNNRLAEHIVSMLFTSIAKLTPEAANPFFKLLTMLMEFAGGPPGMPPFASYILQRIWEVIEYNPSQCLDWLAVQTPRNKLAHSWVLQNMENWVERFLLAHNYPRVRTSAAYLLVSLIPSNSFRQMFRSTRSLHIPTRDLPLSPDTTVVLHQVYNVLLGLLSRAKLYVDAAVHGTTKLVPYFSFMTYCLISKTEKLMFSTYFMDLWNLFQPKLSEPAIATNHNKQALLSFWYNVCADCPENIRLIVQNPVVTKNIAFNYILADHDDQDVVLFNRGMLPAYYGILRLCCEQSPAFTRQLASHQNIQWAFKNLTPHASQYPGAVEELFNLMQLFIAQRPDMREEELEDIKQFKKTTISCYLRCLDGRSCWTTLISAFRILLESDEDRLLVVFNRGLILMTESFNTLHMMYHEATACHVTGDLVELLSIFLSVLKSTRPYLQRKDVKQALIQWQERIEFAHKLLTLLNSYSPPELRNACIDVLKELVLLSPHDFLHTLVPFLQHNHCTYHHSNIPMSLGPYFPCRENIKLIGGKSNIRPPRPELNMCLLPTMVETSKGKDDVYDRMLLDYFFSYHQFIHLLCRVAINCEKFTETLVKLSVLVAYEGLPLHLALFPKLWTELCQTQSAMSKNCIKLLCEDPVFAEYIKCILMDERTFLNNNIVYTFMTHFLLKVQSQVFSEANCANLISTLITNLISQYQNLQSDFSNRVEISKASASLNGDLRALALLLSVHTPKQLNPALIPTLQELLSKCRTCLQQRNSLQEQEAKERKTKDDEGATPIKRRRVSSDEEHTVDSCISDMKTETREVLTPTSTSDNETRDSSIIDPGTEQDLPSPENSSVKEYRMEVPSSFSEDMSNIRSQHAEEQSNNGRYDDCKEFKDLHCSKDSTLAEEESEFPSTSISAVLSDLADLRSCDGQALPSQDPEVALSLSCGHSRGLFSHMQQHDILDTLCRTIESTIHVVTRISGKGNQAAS
Outline: (§1)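 Each value is an average log2 ratio of fragment to vehicle, tested by unpaired t-test. The underlying Spectronaut label-free quantities were global-median-normalised, and only proteins with ≥2 unique peptides were included. Triplicate HEK293T lysate samples (495 µg) were exposed to fragment at 200 µM or vehicle for 3 h, then to Biotin-Ahx-Ub-VS at 0.5 µM final for 1 h, before NeutrAvidin enrichment of labelled DUBs, LysC and trypsin digestion, and diaPASEF LC-MS/MS.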

[2] = molecular target: T1, USP36 (UniProt Q9P275)
T1 sequence (whole entry): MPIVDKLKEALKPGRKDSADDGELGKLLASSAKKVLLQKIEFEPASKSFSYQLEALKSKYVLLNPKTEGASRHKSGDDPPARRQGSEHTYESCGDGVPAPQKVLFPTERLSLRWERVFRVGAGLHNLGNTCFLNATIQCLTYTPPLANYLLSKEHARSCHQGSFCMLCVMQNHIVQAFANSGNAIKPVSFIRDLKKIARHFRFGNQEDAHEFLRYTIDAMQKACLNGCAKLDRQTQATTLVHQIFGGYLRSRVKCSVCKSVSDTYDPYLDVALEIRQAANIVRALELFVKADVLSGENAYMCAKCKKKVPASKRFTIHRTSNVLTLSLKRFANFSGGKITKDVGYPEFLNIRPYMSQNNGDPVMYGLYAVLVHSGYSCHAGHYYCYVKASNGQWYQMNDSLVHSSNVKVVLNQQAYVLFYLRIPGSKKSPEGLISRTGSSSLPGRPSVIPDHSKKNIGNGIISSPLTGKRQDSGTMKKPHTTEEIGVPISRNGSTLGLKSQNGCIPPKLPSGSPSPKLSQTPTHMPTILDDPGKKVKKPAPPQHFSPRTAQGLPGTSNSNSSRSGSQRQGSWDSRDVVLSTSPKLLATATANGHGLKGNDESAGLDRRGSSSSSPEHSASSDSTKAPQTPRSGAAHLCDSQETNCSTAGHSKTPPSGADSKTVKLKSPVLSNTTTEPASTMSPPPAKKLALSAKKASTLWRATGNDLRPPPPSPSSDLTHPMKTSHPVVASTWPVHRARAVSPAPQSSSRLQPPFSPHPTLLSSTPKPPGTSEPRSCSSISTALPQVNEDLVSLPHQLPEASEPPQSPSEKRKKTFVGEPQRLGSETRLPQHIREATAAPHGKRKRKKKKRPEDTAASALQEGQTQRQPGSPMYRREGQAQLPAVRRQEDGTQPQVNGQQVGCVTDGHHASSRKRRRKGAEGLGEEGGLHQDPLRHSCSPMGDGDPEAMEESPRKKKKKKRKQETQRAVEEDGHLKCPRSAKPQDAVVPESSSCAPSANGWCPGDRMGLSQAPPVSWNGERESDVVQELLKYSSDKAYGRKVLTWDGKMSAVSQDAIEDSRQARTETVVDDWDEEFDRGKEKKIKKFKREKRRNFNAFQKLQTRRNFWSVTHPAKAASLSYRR
Outline: as §1

[3] = molecular target: T2, USP38 (UniProt Q8NB14)
T2 sequence (whole entry): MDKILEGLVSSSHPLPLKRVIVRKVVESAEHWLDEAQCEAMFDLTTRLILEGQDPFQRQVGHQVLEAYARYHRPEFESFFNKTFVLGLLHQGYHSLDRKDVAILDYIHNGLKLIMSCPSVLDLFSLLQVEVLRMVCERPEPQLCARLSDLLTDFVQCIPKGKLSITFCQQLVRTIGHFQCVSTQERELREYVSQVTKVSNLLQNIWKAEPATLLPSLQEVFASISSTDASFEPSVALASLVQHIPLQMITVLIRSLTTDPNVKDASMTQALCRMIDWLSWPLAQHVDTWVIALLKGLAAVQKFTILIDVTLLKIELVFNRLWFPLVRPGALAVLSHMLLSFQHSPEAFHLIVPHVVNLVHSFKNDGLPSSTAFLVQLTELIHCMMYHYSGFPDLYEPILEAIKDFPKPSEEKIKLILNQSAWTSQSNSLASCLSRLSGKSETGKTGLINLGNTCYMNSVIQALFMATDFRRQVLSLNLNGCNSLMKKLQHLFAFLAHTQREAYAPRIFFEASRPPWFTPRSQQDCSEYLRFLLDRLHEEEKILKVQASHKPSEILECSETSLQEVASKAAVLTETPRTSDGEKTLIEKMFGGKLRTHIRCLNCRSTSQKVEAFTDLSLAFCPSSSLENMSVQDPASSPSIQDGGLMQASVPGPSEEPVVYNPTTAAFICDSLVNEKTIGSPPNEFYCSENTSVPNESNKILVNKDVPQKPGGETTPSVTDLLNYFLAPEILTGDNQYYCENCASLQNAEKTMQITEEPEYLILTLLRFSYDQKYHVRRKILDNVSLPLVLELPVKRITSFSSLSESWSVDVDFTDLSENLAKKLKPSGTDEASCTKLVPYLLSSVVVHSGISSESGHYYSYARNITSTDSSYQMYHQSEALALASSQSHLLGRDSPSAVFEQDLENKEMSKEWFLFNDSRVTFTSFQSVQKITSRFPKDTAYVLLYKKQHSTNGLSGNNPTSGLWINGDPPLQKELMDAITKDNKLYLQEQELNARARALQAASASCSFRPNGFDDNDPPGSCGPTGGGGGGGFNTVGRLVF
Outline: as §1

[4] = molecular target: T3, USP39 (UniProt Q53GS9)
T3 sequence (whole entry): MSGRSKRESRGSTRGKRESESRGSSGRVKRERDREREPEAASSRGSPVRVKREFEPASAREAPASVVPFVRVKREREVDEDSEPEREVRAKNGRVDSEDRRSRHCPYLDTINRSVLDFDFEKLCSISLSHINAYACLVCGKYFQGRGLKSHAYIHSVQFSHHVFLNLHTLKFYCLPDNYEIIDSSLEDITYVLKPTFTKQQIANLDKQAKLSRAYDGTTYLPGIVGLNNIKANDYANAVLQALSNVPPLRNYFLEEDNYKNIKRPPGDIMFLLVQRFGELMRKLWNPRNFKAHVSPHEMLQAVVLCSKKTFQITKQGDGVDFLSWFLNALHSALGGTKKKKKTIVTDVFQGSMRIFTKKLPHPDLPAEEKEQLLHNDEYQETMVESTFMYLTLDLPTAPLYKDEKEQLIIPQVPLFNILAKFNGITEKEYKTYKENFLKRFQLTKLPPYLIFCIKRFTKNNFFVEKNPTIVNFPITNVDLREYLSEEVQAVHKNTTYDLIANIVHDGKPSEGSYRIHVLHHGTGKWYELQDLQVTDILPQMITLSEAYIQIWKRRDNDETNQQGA
Outline: as §1

[5] = molecular target: T4, USP4 (UniProt Q13107)
T4 sequence (whole entry): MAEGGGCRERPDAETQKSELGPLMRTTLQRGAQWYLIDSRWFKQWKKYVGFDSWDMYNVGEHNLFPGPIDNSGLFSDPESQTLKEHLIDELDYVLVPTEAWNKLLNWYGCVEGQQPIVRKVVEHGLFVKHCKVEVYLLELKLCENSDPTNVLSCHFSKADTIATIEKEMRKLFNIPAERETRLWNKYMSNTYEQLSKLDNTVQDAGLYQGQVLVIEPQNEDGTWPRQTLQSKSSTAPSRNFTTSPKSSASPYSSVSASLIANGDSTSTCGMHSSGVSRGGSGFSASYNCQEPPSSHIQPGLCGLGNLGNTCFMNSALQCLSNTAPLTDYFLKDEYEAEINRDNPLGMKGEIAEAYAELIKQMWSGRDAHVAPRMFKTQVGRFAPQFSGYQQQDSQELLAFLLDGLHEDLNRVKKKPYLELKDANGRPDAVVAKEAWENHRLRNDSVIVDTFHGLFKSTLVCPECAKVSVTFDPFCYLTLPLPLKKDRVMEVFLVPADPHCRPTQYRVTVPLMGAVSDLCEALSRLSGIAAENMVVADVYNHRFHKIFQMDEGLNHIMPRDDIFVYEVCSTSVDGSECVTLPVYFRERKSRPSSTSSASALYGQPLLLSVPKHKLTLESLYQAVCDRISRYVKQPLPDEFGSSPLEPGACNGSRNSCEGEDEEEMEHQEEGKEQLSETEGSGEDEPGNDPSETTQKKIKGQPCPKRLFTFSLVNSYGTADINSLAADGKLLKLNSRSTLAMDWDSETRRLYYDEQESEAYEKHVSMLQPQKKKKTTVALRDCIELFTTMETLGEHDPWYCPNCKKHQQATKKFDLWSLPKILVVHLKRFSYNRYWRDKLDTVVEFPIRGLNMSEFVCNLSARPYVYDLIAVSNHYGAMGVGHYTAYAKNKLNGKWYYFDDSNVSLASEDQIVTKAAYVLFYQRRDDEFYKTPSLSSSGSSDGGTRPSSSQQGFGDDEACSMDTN
Outline: as §1

Measured: log2 ratio of Biotin-Ahx-Ub-VS probe labelling

Cl.O=C(CCl)N1CCn2ncc(O)c2C1
inactive: [1] -0.237 | [2] -0.037 | [3] -0.188 | [4] 0.194 | [5] -0.298
